In PubChem BioAssay AID1981 (Southern Research Specialized Biocontainment Screening …, 2009):
In all, about 2,200 compounds went through this assay and about 480 (22%) were called active. The rule behind the calls is not given here. Not all results are given here. Results with a measured potency or affinity are listed apart.

experiment: S. Typhimurium GFP fluorescence modified counterscreen for PhoP regulon inhibitor project dose response (AID 1981); conditions: 4 h; series mostly up to 150 µM; inhibition: at the top concentration;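 note: 0% = induced DMSO wells and 100% = uninduced wells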

| Structure (SMILES) | inhibition |
| --- | --- |
| COCCn1cc(C(=O)N2CCC(C)CC2)c2c3ccccc3n(C)c2c1=O | -18.2% (inactive) |
| C=CCNc1ncnc2c1[nH]c1ccc(C)cc12 | 35.9% (inactive) |
| C=CCNc1ncnc2c1[nH]c1ccc(Cl)cc12 | 29.7% (inactive) |
| O=c1cc(Cc2ccccc2)[nH]c(=S)[nH]1 | 32.9% (inactive) |
| CCNC(=O)COC(=O)CCC(=O)c1cccs1 | 14.6% (inactive) |
| Cc1cccc(OCC(=O)N2CCN(Cc3ccncc3)CC2)c1 | -3.8% (inactive) |
| O=C(CN(c1ccc(F)cc1)S(=O)(=O)c1ccc2c(c1)OCCO2)NCc1cccnc1 | -5.53% (inactive) |
| COc1ccc(-c2ccc3c(N)c(C(=O)c4cccc(OC)c4)sc3n2)cc1 | 16.2% (inactive) |
| N#Cc1nc(-c2ccco2)oc1NCCCN1CCOCC1 | -7.05% (inactive) |
| CCSc1cc(N2CCCC2)nc(-c2cccc(C)c2)n1 | -4.48% (inactive) |
| COc1cccc(-n2c(SCC(=O)Nc3ccc4c(c3)CCC4)nc3ccccc3c2=O)c1 | 19.7% (inactive) |
| CCOc1ccc(NC(=O)CCC(=O)n2nc(C)cc2C)cc1 | 1.24% (inactive) |
| Cc1ccc(CNC(=O)C2CCCN(S(=O)(=O)c3c(C)noc3C)C2)cc1 (stereo unspecified) | 1.56% (inactive) |
| O=C(c1ccccc1S(=O)(=O)NCc1ccccc1)N1CCCC1 | -24.7% (inactive) |
| CC(=O)Nc1ccc(-n2nnnc2SCC(=O)Nc2cccc(NC(=O)c3ccco3)c2)cc1 | 2.42% (inactive) |
| O=[N+]([O-])c1ccccc1/C=N/N1CCN(c2ccncc2S(=O)(=O)N2CCCCC2)CC1 | -9.65% (inactive) |

| Structure (SMILES) | inhibition |
| --- | --- |
| C=CCNC(=O)CC(=O)N/N=C/c1ccc(C(=O)OC)cc1 | 1.15% (inactive) |
| Cc1ccc(Cn2c(=N)n(CC(=O)c3ccc([N+](=O)[O-])cc3)c3ccccc32)cc1 | -11.2% (inactive) |
| COc1ccc(/C=N/NC(=O)CC(=O)NCc2cccnc2)cc1 | -0.29% (inactive) |
| COc1ccc2nc(-c3ccccc3)cc(OC)c2c1 | -1.78% (inactive) |
| COC(=O)c1ccc(Nc2cc(C)nc3ccccc23)cc1 | -13% (inactive) |
| Cc1ccc(C(=O)NC(=S)Nc2cccc3c(C)cc(C)nc23)cc1 | -12.6% (inactive) |
| CN1c2ccccc2C(C)(C)[C@]12C=Cc1cc(O)ccc1O2 | 8.27% (inactive) |
| CC(=O)Nc1cccc(OC(=O)c2ccoc2C)c1 | -14.3% (inactive) |
| Nc1ccc(C2(c3ccc(N)cc3)c3ccccc3-c3ccccc32)cc1 | 18.9% (inactive) |
| Cc1ccc(C(=O)NCC(=O)OCC(=O)N2CCCc3ccccc32)cc1 | -12.3% (inactive) |
| O=C(N/N=C/c1cn(-c2ccccc2)nc1-c1ccc(F)cc1)c1ccc2c(c1)OCO2 | 30.2% (inactive) |
| O=C(NNC(=O)c1ccccc1-n1cccc1)c1ccc(Cl)c(Cl)c1 | -16.2% (inactive) |
| O=C(Cn1ncc2c(=O)oc3ccccc3c21)N1CCN(c2ccccn2)CC1 | 2.19% (inactive) |
| CC(C)Nc1cc(C(F)(F)F)nc(-c2ccccn2)n1 | -21.8% (inactive) |
| O=C1c2ccccc2C(=O)N1Cc1nc(-c2ccccn2)no1 | -13.3% (inactive) |
